# Measurements published in ChEMBL document CHEMBL1201862, “PubChem BioAssay data set” (2004).
# Among all 400,000 compounds or so, about 2,100 (0.53%) were called active. About 14% were inconclusive and are not listed. The sample holds actives, similar compounds and a random draw of the others, so the mix is not that of the screen. The rule behind the calls is not given here.
# Target: Ataxin-2 (Homo sapiens) (UniProt Q99700)
# Test: qHTS for Inhibitors of ATXN expression.
# Format: functional
# Ataxin-2 (Homo sapiens), sequence (Q99700 whole entry): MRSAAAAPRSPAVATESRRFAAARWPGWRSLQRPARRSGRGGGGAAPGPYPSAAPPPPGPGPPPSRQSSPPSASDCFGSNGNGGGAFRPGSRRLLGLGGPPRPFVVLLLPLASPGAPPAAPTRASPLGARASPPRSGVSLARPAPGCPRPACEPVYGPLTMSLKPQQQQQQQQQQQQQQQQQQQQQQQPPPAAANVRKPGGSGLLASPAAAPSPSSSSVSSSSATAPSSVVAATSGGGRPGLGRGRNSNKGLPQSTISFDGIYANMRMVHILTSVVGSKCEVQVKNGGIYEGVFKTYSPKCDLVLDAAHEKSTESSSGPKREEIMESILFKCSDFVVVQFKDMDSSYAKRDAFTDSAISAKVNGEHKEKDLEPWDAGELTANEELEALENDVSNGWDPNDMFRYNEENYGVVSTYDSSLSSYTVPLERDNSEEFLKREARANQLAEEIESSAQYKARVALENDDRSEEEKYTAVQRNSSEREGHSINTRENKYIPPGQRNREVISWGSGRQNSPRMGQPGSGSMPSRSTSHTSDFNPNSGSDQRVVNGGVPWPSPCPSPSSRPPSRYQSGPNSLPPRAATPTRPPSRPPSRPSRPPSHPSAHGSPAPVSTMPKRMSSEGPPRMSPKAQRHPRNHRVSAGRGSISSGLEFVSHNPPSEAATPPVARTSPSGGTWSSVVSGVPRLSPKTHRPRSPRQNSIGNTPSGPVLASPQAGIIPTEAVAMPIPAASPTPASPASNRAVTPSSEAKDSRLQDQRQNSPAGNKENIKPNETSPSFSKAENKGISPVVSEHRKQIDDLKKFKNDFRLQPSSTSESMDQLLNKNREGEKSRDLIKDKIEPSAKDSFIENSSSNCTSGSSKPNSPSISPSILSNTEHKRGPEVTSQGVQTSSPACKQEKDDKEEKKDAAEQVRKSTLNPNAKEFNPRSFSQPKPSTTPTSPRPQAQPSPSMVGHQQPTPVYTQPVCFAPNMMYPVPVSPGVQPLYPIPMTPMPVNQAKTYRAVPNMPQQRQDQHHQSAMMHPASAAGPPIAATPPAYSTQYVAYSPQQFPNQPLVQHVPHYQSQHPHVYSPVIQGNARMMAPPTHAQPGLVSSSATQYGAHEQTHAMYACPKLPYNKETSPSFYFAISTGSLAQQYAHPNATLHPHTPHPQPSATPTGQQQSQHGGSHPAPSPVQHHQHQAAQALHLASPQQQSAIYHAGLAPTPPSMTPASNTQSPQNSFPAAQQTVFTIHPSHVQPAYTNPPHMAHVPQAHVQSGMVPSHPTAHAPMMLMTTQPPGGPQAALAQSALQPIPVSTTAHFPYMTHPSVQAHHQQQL
row,SMILES,Potency
1,CC(=O)/N=c1\c(C#N)cc2c(=O)n3ccccc3nc2n1Cc1ccccc1,inactive
2,N#Cc1cc2c(=O)n3ccccc3nc2n(CCCN2CCOCC2)c1=O,inactive
3,COc1cc(/C=C2/C(=N)N3N=C(CC(=O)N4CCOCC4)SC3=NC2=O)ccc1OCc1ccccc1,inactive
4,Cc1ccccc1N1C(=O)C(Cc2ccc(F)cc2)S/C1=C(\C#N)C(N)=O (stereo not drawn),inactive
5,Cc1ccc2nc(C3CCCCC3)c(Cc3cccc(Cl)c3)n2c1,39.8 µM (active)
6,CC1CCC(NC(=O)c2nn(C)c3c2CS(=O)(=O)c2ccccc2-3)CC1 (stereo not drawn),39.8 µM (active)
7,c1ccc(-c2cc(-c3ccc(N4CCOCC4)cc3)nc3ccccc23)cc1,inactive
8,CCc1ccc(C(=O)c2cc3ccc(O)cc3oc2=O)cc1,inactive
9,Nc1ccc(-c2c3ccccc3nc3ccccc23)cc1,inactive
10,COc1ccc(CNc2cc(C)nc3ccc(OC)cc23)cc1,inactive
11,Clc1ccc(OCCCNCc2ccccc2)c(Br)c1,39.8 µM (active)
12,CSc1nnc(NC(=O)c2nc(S(=O)(=O)Cc3ccccc3)ncc2Cl)s1,28.2 µM (active)
13,CSc1nsc(SCC(=O)Nc2ccccc2C(N)=O)n1,inactive
14,CCCNC(=O)/C=C/C(=O)O,inactive
15,CCCCOC(=O)c1ccc(NC(=O)/C(C#N)=C/c2ccc(-c3ccccc3)o2)cc1,inactive
16,Cc1ccccc1NCC(=O)Nc1cc(S(=O)(=O)N2CCCCC2)ccc1C,inactive
17,O=C(Nc1cccc(Cl)c1)Nc1sccc1-c1nc2ccccc2s1,inactive
18,COc1ccc2nc(NCCN=C(S)NCCCN3CCOCC3)c(C#N)cc2c1,inactive
19,CC(C)NC(=O)Cn1cc(C(=O)C2CC2)c2ccccc21,inactive
20,O=C1OCCN1C(=O)[C@H]1[C@H](c2ccc(Cl)cc2)C(c2cccc(Cl)c2)=NN1c1ccccc1,inactive
21,CC1(C)Cc2c(C#N)c(NCCO)nc(-c3ccco3)c2CO1,inactive
22,CCN(CC)S(=O)(=O)c1ccc(C(=O)N(c2ccc(C)cc2)C2C=CS(=O)(=O)C2)cc1 (stereo not drawn),inactive
23,COc1cc(CNC2CCCC2)cc(Cl)c1OCc1ccccc1F,28.2 µM (active)
24,O=C1CCN2C=Nc3cccc4ccc1c2c34,inactive
25,CC1=C(C(=O)OC(C)C)C(c2ccc(Cl)cc2)n2c(s/c(=C\c3ccc(OCC(=O)O)cc3)c2=O)=N1 (stereo not drawn),inactive
26,CCCCN(C)CC(O)Cn1cc(/C=C/C(=O)c2ccc(Br)cc2)c2ccccc21 (stereo not drawn),inactive
27,CC(C)(C)NC(=S)N/N=C\c1ccc(-c2ccc([N+](=O)[O-])cc2)o1,inactive
28,O=C(c1ccccc1)c1ccc2nc(-c3ccco3)c(-c3ccco3)nc2c1,inactive
